Screening data from PubChem.
Shown are actives, neighbours in structure and some others; about 9% of the full set was active somewhere.
HPGD inh = qHTS Assay for Inhibitors of HPGD (15-Hydroxyprostaglandin Dehydrogenase); 15-hydroxyprostaglandin dehydrogenase [NAD(+)] (Homo sapiens), P15428; purified HPGD, NADH fluorescence kinetic, PGE2 substrate; Potency, µM, without a hit: top-dose activity change, negative = inhibition, hits mostly inhibitors; 150,000 tested, 4.3% active; AID 894, 2007; also: potency is read from the fitted curve at half-maximal effect
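20 nM HPGD preincubated 15 min at room temperature with compound in 50 mM Tris-HCl pH 8, 0.01% Tween 20. Started with 1 mM NAD+ and 30 uM prostaglandin E2; NADH fluorescence (360/450 nm) read 5 times over 30-s intervals, last minus first.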
IMPase inh = qHTS Assay for Identifying the Cell-Membrane Permeable IMPase Inhibitors; Inositol monophosphatase 1 (Rattus norvegicus), P97697; CHO-M1 cells, IP1 accumulation, HTRF TR-FRET ratio; inhibition (IP1 accumulation), % at 46.1 µM; 120,000 tested, under 10 active; AID 901, 2007; active = well fitted curve in the direction sought with a large enough effect in the signal ratio, not every such curve was filed as active; inconclusive = small, poorly fitted or top-dose-only effect, or a change in a side signal; inactive = no such curve, though single readings can be large or run the other way; the % refers to the signal ratio;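 also: cells stimulated with carbachol in lithium chloride buffer; plate controls were DMSO basal wells for no effect and reference inhibitor wells for full effect; higher means more IMPase inhibition seen as more IP1 and lower FRET ratio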
Target sequence (P97697 whole entry, looked up): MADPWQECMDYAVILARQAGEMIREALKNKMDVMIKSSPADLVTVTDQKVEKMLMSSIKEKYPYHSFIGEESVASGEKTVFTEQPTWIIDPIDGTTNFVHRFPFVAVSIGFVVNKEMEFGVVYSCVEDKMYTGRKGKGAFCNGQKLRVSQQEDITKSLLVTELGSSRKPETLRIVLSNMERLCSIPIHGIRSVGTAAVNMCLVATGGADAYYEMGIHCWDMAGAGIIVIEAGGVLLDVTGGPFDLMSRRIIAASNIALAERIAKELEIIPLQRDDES
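In this qHTS, compounds (final up to 46 uM) act on CHO-M1 cells that are then activated through the M1 receptor with carbachol, in pH 7.4 buffer containing 50 mM LiCl, for 30 min. IP1 accumulation is quantified by the IP-One immunoassay.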
ALDH1A1 block = qHTS Assay for Inhibitors of Aldehyde Dehydrogenase 1 (ALDH1A1). AID 1030, 2008. Aldehyde dehydrogenase 1A1 (Homo sapiens), P00352. Potency, µM (doses to about 75.3 µM), without a hit: at the highest dose activity, negative = inhibition, usual class: inhibitors. Purified ALDH1A1, NADH fluorescence, propionaldehyde substrate. 220,000 tested, 7.3% active;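 also: potency is read from the fitted curve at half-maximal effect; plate controls were no enzyme wells and a reference inhibitor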
The depositor's hits bear a star; [ ] = remark or other dose. Unless noted, calls follow the shape of the dose curve; as a rule, active = well fitted inhibition curve with a large enough effect (not every such curve was filed as active); inconclusive = small, poorly fitted or top-dose-only effect, or another doubt; inactive = no such curve, though single readings can be large or run the other way. Unless noted, % is scaled to controls: 0 for no effect and ±100 for the full control effect.

For CS(=O)Cc1cc(Sc2ccccc2)nc(-c2ccncc2)n1 (stereo unspecified) the results were ALDH1A1 block 8.9µM*.
Screening O=C(CCl)Nc1ccccc1Sc1ccccc1 returned HPGD inh -8%, IMPase inh 3 and ALDH1A1 block 4µM*.
`Fc1ccc(C2=NCCC(c3ccccc3)O2)cc1` (stereo unspecified) gave HPGD inh -11% and ALDH1A1 block -10%[120 µM].
`CC(=O)c1ccc(Nc2c3c(c(C#N)c4nc5ccccc5n24)CCC3)cc1` gave HPGD inh -14%, IMPase inh -7 and ALDH1A1 block 7%.
Cc1nc(Nc2ccc3c(c2)OCCO3)c2oc3ccccc3c2n1 was read as HPGD inh inconclusive, IMPase inh 8 and ALDH1A1 block inconclusive.
For CCN(C(=O)c1cccs1)c1nnc(-c2ccncc2)s1 the results were HPGD inh -11%, IMPase inh 8 and ALDH1A1 block -16%.
For CCCCNC(=O)COC(=O)c1cc(C)oc1C the results were ALDH1A1 block 1%.
CC(=O)Nc1cccc(NC(=O)CSc2nnnn2C)c1 was read as HPGD inh 1%, IMPase inh 4 and ALDH1A1 block 5%.
For COc1ccccc1-n1c(SCC(=O)O)nnc1-c1ccc(S(=O)(=O)N2CCCCC2)cc1 the results were HPGD inh inconclusive, IMPase inh 9 and ALDH1A1 block 13µM*.
Cc1ccc(OCCCCNC(C)(C)C)c([N+](=O)[O-])c1 was read as HPGD inh -4%, IMPase inh 7 and ALDH1A1 block 13µM*.
COc1cccc(C(=O)Nc2ccc(S(=O)(=O)Nc3onc(C)c3C)cc2)c1 was read as HPGD inh 35µM*, IMPase inh 7 and ALDH1A1 block 15%.
CC(C)N(C(=O)Cc1ccccc1[N+](=O)[O-])C(C)C was read as ALDH1A1 block -6%.
Screening Cc1ccc(-c2nn(C)c(=O)c3ccccc23)cc1CNC(=O)CN1CCOCC1 returned HPGD inh 20µM*, IMPase inh -2 and ALDH1A1 block inconclusive.
Nc1nc(SCC(=O)c2cc3ccccc3o2)n[nH]1 was read as ALDH1A1 block 4%.
Screening Cc1ccc(OCc2nc(-c3ccccn3)no2)cc1 returned HPGD inh -13%, IMPase inh 7 and ALDH1A1 block 8%.
OC(CN1CCN(Cc2ccccc2)CC1)c1ccccc1 (stereo unspecified) was read as ALDH1A1 block -10%.
Cc1cc(C)cc(NC(=O)CN2CCc3ccccc3C2)c1 was read as HPGD inh 3%, IMPase inh -3 and ALDH1A1 block -3%.
Screening Cc1cc(C)c2nc(N3CCC(C(=O)NCc4cccnc4)CC3)sc2c1 returned ALDH1A1 block 4%.
`COc1ccc(NC(=O)CSc2nnc(Cc3cccn3C)n2-c2ccc(F)cc2)cc1OC` gave HPGD inh -16%, IMPase inh 1 and ALDH1A1 block 25µM*.
Screening CN(C)c1ccc2nc3c(C(=O)O)cc(=O)c(O)c-3oc2c1 returned HPGD inh -26% and ALDH1A1 block 3%[13.5 µM].
NC[C@H]1O[C@@H](n2cnc3c(=O)[nH]c(N)nc32)[C@@H](O)[C@@H]1O was read as HPGD inh -7% and ALDH1A1 block 3%[13.5 µM].
`O=C(c1ccc(Br)cc1)c1cc([N+](=O)[O-])ccc1N1CCCCC1` gave HPGD inh -13%, IMPase inh -21 and ALDH1A1 block 2.8µM*.
Screening O=C(CCNC(=O)c1ccc(Cl)cc1)Nc1c(F)c(F)cc(F)c1F returned HPGD inh -5% and ALDH1A1 block -2%.
`COc1cccc(C(=O)Nc2cccc3c2ccc2cccn23)c1` gave ALDH1A1 block -4%.
Screening COc1cccc(CN(C)CC(=O)Nc2sc3c(c2C#N)CCC3)c1OC returned ALDH1A1 block 25µM*.
`O=C(CCn1cccc1)Nc1ccc(OC(F)(F)F)cc1` gave ALDH1A1 block -2%.
Screening CSc1ccccc1NC(=O)c1ccc([N+](=O)[O-])cc1 returned ALDH1A1 block 14µM*.
Screening CCOc1ccc(NC(=O)C2CCN(C(=O)NCc3ccccc3)CC2)cc1 returned HPGD inh -7%, IMPase inh 6 and ALDH1A1 block 10%.
